Bioassay records from PubChem.
CYP2C19 inhib: blockers of cytochrome P450 2C19 activity – biochemical, luminescence, ADME assay, primary screen; inhibition, % at 5 µM; AID 778, 2007; CYP2C19 Supersomes, luciferin-H EGE luminescence, 30 min; hit rate 21% among 96,000; P33261;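 active = CYP2C19 inhibition above a set limit at 5 µM in the primary screen, cut at about 50% in these data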;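 note: plate controls were negative control wells for no effect and 2.5 mM tranylcypromine positive control for full effect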
Cav3 T inh: Cav3.2 calcium influx blockers – cell-based, Fluo-4 calcium fluorescence, FDSS, MLSMR library, primary screen; Voltage-dependent T-type calcium channel subunit alpha-1H (Homo sapiens), O95180; Cav3.2-expressing cells; hits give low values; B-score at 10 µM; hit rate 4% among 100,000; AID 449739, 2010;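 active = single-dose well whose peak fluorescence ratio is a statistical outlier from its plate by either plate-standardised score or position-corrected B-score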
CYP2C9 inhib: blockers of cytochrome P450 2C9 activity – biochemical, luminescence, ADME assay, primary screen | P11712 | CYP2C9 Supersomes, luciferin-H conversion | inhibition, % at 5 µM | hit rate 20% among 96,000 | AID 777, 2007;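 active = blocking of liver enzyme CYP2C9 beyond about 50% at 5 µM, limit read from the data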
Target sequence (P11712 whole entry, looked up): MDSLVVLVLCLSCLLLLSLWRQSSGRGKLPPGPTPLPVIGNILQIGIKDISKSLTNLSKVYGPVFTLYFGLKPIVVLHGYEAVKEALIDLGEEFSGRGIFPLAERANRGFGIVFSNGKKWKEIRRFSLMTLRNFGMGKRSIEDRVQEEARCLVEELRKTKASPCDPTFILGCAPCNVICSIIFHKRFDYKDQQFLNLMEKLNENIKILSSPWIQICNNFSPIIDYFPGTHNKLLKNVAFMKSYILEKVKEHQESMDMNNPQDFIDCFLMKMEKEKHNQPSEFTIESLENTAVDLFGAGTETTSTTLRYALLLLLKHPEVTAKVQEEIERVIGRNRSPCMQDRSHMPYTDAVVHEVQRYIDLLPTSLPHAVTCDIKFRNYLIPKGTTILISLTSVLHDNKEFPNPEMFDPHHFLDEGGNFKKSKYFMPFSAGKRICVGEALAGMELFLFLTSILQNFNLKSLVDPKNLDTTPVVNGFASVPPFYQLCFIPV
CYP2C19 activ: human CYP2C19 activators, primary screen, biochemical, luminescence; Cytochrome P450 2C19 (Homo sapiens), P33261; recombinant CYP2C19, luciferin-H EGE luminescence; hits give high values; 0 = fully inhibited enzyme, 1 = untreated enzyme; activation factor at 5 µM; 96,000 tested, under 10 active;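 active = activation factor of at least 2 at 5 µM in the primary screen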;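 note: 0 = wells with 2.5 mM tranylcypromine and 1 = vehicle-only wells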
CYP2C9 act: human CYP2C9 activators, primary screen, biochemical, luminescence. Cytochrome P450 2C9 (Homo sapiens), P11712. recombinant CYP2C9, luciferin-H conversion; hits give high values; factor 1 = untreated enzyme, 0 = blocked. activation factor at 5 µM. hit rate 1.4% among 96,000;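 active = activation factor of 2 or more for CYP2C9 at a 5 µM dose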;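 note: 0 = sulfaphenazole-blocked wells and 1 = vehicle-only wells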
Pyk2 oligo antag: antagonists of Pyk2 self-association, primary screen, Q293 cells, FERM NanoBiT luminescence, HTS; Protein-tyrosine kinase 2-beta (Homo sapiens), Q14289; z-score (the deposit names both 25 µM and 10 µM); hit rate 0.83% among 99,000; hits give low values; AID 1347419, 2020;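 active = Z-score of -3 or lower, scaled per plate to the spread of control and sample wells; inactive = z-score above -3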;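 note: negative z-score means lost luminescence so less FERM oligomerization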
An asterisk follows results filed as active; / = no result given. Only some compounds are listed: those with a hit (about 27% of all), similar ones and a draw of the others.

SMILES	CYP2C19 inhib	Cav3 T inh	CYP2C9 inhib	CYP2C19 activ	CYP2C9 act	Pyk2 oligo antag
CC(C)(C)OC(=O)CC[C@@H](C(=O)N1CCN(C(=O)OC(C)(C)C)CC1)n1cc(C(CO)NC(=O)OC(C)(C)C)nn1 (some centres undefined)	/	0.918	/	/	/	/
Cc1cc(C(=O)Cn2nnc3ccccc3c2=O)c(C)n1-c1ccccc1F	52.4*	-7*	4.4	0.5	1	-1.11
Cc1cc(C)n2c(Nc3ccc4c(c3)OCCO4)c(-c3ccco3)nc2n1	31.4	/	61.7*	0.7	0.4	/
Cc1noc(/C=C/N(C)C)c1S(=O)(=O)N1CCCC(C(=O)Nc2ccc3c(c2)OCO3)C1 (centres undefined)	48.5	0.164	67.0*	0.5	0.3	/
C[n+]1cc[nH]c1SCC(=O)c1ccccc1	71.9*	0.319	-9.4	0.3	1.1	0.85
O=C(CCN1C(=O)S/C(=C\c2ccccc2)C1=O)Nc1ccc(S(=O)(=O)Nc2nccs2)cc1	29.1	/	64.7*	0.7	0.4	-0.74
NC(=O)c1cn(-c2ccccc2)nc1-c1cc2ccccc2oc1=O	-6.9	-0.229	-8.0	1.1	1.1	0.32
CCCS(=O)(=O)N1CCC(C(=O)NCc2ccco2)CC1	2.3	0.998	7.4	1	0.9	0.26
Cc1ccccc1N(CC(=O)N/N=C/c1ccc(Cl)cc1)C(=O)c1ccccc1	68.4*	-5.25*	97.6*	0.3	0	-2.23
CN1C(=O)N(C)C2C1NC(=O)N2C (centres undefined)	-11.9	-0.0113	-13.1	1.1	1.1	0.39
CC(=O)NC1=C(C#N)C(c2ccccc2)c2c(ccc3ccccc23)O1 (centres undefined)	91.0*	-0.537	95.4*	0.1	0	-0.34
O=C(Cn1c(C(F)(F)F)nc2ccccc21)c1ccc(Cl)cc1	99.6*	0.729	43.9	0	0.6	-0.02
CCOC(=O)c1c(C)[nH]c(C(=O)OCC(=O)Nc2cc(C)c(Cl)cc2OC)c1C	6.2	0.615	12.1	0.9	0.9	0.82
O=C(Nc1ccc(Cc2ccncc2)cc1)C1CCC(N2C(=O)C3C4C=CC(C5CC45)C3C2=O)CC1 (centres undefined)	40.5	-1.52	74.2*	0.6	0.3	-4.15*
COC(=O)c1c(N2C(=O)CCC2=O)sc2c1CCCC2	-1.8	1.88	-3.9	1	1	/
Cc1ccc(SCc2[nH]nc3c2C2(C(=O)Nc4ccc(F)cc42)C(C#N)=C(N)O3)cc1 (centres undefined)	19.1	0.96	34.5	0.8	0.7	-0.66
COc1cc(C(=O)Nc2cccc(-c3nc4ccccc4o3)c2C)cc(OC)c1OC	45.1	0.0207	30.6	0.5	0.7	-1.1
O=c1ccc(Oc2nc(N3CCOCC3)nc(N3CCOCC3)n2)nn1-c1ccccc1	33.0	0.465	41.6	0.7	0.6	-0.76
Clc1ccccc1Cn1nnc2c(NCC3CC3)ncnc21	51.4*	-0.847	-239.0	0.5	3.4*	-0.7
O=C(COC(=O)Cn1cnc2ccccc21)NCCC1=CCCCC1	-2.8	-0.765	-12.5	1	1.1	-0.37
COc1ccc(C(=O)CSc2n[nH]c(-c3ccco3)n2)cc1	28.6	-0.533	10.9	0.7	0.9	1.41
CC1=C(C(=O)NCc2ccc3c(c2)OCO3)C2(CCC(C)CC2)OC1=O (centres undefined)	66.0*	0.177	84.6*	0.3	0.2	/
CCCCOC(=O)Nc1ccccc1C(=O)OC	9.0	-0.479	7.5	0.9	0.9	0.58
COc1ccccc1NC(=O)C1=C(C)NC(SCC(=O)c2ccccc2)=C(C#N)C1c1ccco1 (centres undefined)	54.8*	-3.04	78.4*	0.5	0.2	-0.56
CC(C)NC(=O)c1onc(CSc2cccc(Cl)c2)c1C(=O)O	10.4	0.0232	64.4*	0.9	0.4	/
SMILES	CYP2C19 inhib	Cav3 T inh	CYP2C9 inhib	CYP2C19 activ	CYP2C9 act	Pyk2 oligo antag
COc1ccc(-c2c([C@H]3[C@H]4C=CC[C@@H](C)[C@@H]4C(=O)N3Cc3ccccc3)ccc3ccccc23)cc1OC	/	-1.4	/	/	/	/
CCC(C)(C)NC(=O)C(c1ccncc1)N(Cc1ccc(C)cc1)C(=O)c1csnn1 (centres undefined)	/	0.671	/	/	/	0.39
COc1ccccc1-n1c(C)nc(=O)c(-c2ccccc2)c1C	77.6*	1.4	6.7	0.2	0.9	1.05
C=CCOC(=O)/C(=C\c1cccc2ccccc12)NC(=O)c1ccccc1	82.5*	-5.18*	78.2*	0.2	0.2	-1.37
CCN1CCN(CC(O)COC(C)C)CC1 (centres undefined)	21.6	-0.614	-23.4	0.8	1.2	0.79
CSc1nc(=O)n(-c2ccccc2)c(C)c1C(C)=O	-2.8	-0.668	4.5	1	1	0.11
O=C(COc1ccccc1)Nc1ccc(S(=O)(=O)N2CCCCCC2)cc1	14.9	-1.84	15.1	0.9	0.8	-0.61
CCCCN(C(=O)CSc1nnc(Nc2ccc(C)c(C)c2)s1)c1c(N)n(Cc2ccccc2)c(=O)[nH]c1=O	26.9	-5.31*	27.0	0.7	0.7	-1.56
CN(Cc1ccccc1)S(=O)(=O)c1ccc(NC(=S)NC(=O)C2CCCC2)cc1	1.7	0.0203	4.0	1	1	-1.58
CN1CCN(c2oc(COc3ccc(-c4ccccc4)cc3)nc2C#N)CC1	55.1*	-0.107	19.9	0.4	0.8	-2.65
CCCNS(=O)(=O)c1ccc(CCC(=O)N2CCN(c3ccc(OC)cc3)CC2)cc1	80.5*	0.4	87.2*	0.2	0.1	1.68
S=c1nc(-c2ccccc2)n(CCCn2ccnc2)c2c1CCCC2	-8.7	/	6.9	1.1	0.9	/
CCOC(=O)N1CCC(Nc2c(N3CCN(c4cccc(C(F)(F)F)c4)CC3)c(=O)c2=O)CC1	6.2	0.0337	57.5*	0.9	0.4	-0.14
CCCc1cc(C(=O)NCCc2ccccc2)no1	63.3*	-0.156	40.2	0.4	0.6	/
Cc1cc(C)c(C#N)c(SCc2nc3ccccc3[nH]2)n1	56.1*	-0.63	57.9*	0.4	0.4	0.24
CC(=O)N1CCN2C(=O)C1CCCC(=O)c1cc(C)ccc12 (centres undefined)	/	0.199	/	/	/	0.18
CC(=O)N(C)c1ccc(OCC(O)CN(Cc2ccco2)S(=O)(=O)c2ccc(C)cc2)cc1 (centres undefined)	4.8	2.05	80.1*	1	0.2	1.47
COc1ccc(CN(CC2CCCO2)C(=O)CN2C(=O)COc3ccccc32)cc1OC (centres undefined)	/	1.43	/	/	/	-0.38
CCOc1cccc(/C(O)=C2/C(=O)C(=O)N(CCOC)C2c2ccco2)c1 (centres undefined)	-5.8	0.562	11.4	1.1	0.9	0.08
CCCc1nc(SCC(=O)N2c3ccccc3CC2C)c2c(C)c(C)sc2n1 (centres undefined)	64.3*	-2.93	94.4*	0.4	0.1	-0.16
Cc1cc(S(=O)(=O)Nc2ccc3ccccc3c2)c(C)s1	93.4*	-3.61	64.0*	0.1	0.4	-2.87
O=C(c1cc(-c2cccs2)nc2ccccc12)N1CCN(S(=O)(=O)c2cccc(F)c2)CC1	-0.2	-0.181	69.4*	1	0.3	0.38
O=C(CSc1ncccn1)N1CCN(Cc2ccccc2)CC1	/	0.277	/	/	/	-0.11
CCc1ccc(NS(=O)(=O)c2ccc(OC)c(C)c2)cc1	77.7*	-3.33	80.0*	0.2	0.2	-3.34*
